Data as given in PubChem BioAssay (NCI).
The panel holds about 79,000 compounds, 15% with a hit somewhere; the sample as a whole holds those more often. Active and inactive are the calls of the source. Cut-off read from the data, not from the text of the source: active = growth inhibition above about 70%; inactive = the rest.

Legend:
[1] = NCI Yeast Anticancer Drug Screen. Data for the rad50 strain (AID 155);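 note: 0% = growth of vehicle-only cultures of the same strain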; settings: S. cerevisiae rad50 strain growth inhibition, stronger effect = higher value
How it was run: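 Growth of the mutant yeast was measured after compound exposure and referenced to vehicle-treated cultures.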

[2] = NCI Yeast Anticancer Drug Screen. Data for the mec2-1 strain (AID 157); settings: S. cerevisiae mec2-1 strain, stronger effect = higher value
How it was run: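 Yeast mec2-1 mutant treated with compound. Readout: growth inhibition vs vehicle controls.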

[3] = NCI Yeast Anticancer Drug Screen. Data for the sgs1 mgt1 strain (AID 161);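 note: 0% = growth of cultures given vehicle only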; settings: S. cerevisiae sgs1 mgt1 strain, stronger effect = higher value
How it was run: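 Genetically altered yeast, compound exposure, growth inhibition relative to vehicle.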

[4] = NCI Yeast Anticancer Drug Screen. Data for the cln2 rad14 strain (AID 165);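 note: 0% = growth equal to vehicle treated cultures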; settings: S. cerevisiae cln2 rad14 strain, stronger effect = higher value
How it was run: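 cln2 rad14 yeast strain; compound exposure; growth inhibition read vs vehicle controls.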

[5] = NCI Yeast Anticancer Drug Screen. Data for the bub3 strain (AID 167); settings: S. cerevisiae bub3 mutant strain, stronger effect = higher value
How it was run: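 Whole-cell yeast assay. The mutant strain was incubated with compounds, and growth inhibition was determined by comparison with vehicle-treated cells.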

[6] = NCI Yeast Anticancer Drug Screen. Data for the mlh1 rad18 strain (AID 175); settings: S. cerevisiae mlh1 rad18 strain growth inhibition, stronger effect = higher value
How it was run: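 Yeast w/ defined DNA-repair lesions; compound exposure; growth vs vehicle controls → % inhibition.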

[7] = at 5.0 µM (retest, dose inferred, filed as 0.5)
[8] = at 50.0 µM (retest, dose inferred, filed as 5.0)

Measured: growth inhibition

O=[N+]([O-])/C(C(Cl)=C(Cl)Cl)=C(/Nc1ccccc1)SCc1ccccc1
active: [1]; [8] 100% | [2]; [8] 100% | [3]; [8] 99% | [4]; [8] 97% | [5]; [8] 94% | [6]; [8] 100%
inactive: [1]; [7] 32% | [1]; at 50.0 µM 12.3% | [2]; [7] 32% | [2]; at 50.0 µM 26.1% | [3]; [7] 13% | [3]; at 50.0 µM 18.9% | [4]; [7] 21% | [4]; at 50.0 µM 14.6% | [5]; [7] 28% | [5]; at 50.0 µM 43.4% | [6]; [7] 38% | [6]; at 50.0 µM 50.6%

O=C1CCSC(=S)N1c1ccc(Br)c(Cl)c1
inactive: [1]; [7] 13% | [1]; at 50.0 µM 39.8% | [2]; [7] 9% | [2]; at 50.0 µM 39.4% | [3]; [7] 52% | [4]; [7] -4% | [4]; at 50.0 µM 12.7% | [5]; [7] -4% | [5]; at 50.0 µM 13.8% | [6]; [7] 29% | [6]; at 50.0 µM 69.5%
active: [1]; [8] 94% | [2]; [8] 94% | [3]; [8] 99% | [3]; at 50.0 µM 72.3% | [4]; [8] 79% | [5]; [8] 98% | [6]; [8] 99%

O/N=C(/Cc1ccccc1)c1ccc2c(c1)OCO2
inactive: [1]; [7] -4% | [1]; [8] 6% | [1]; at 50.0 µM -9.8% | [2]; [7] -14% | [2]; [8] -11% | [2]; at 50.0 µM 4.9% | [3]; [7] -18% | [3]; [8] 3% | [3]; at 50.0 µM -2.4% | [4]; [7] -6% | [4]; [8] 17% | [4]; at 50.0 µM 8.6% | [5]; [7] 6% | [5]; [8] 29% | [5]; at 50.0 µM 15.1% | [6]; [7] -19% | [6]; [8] 10% | [6]; at 50.0 µM 2.95%

C=CC1(c2ccc(OC)cc2)OCCCO1
active: [1]; [8] 99% | [1]; at 50.0 µM 89.7% | [2]; [8] 99% | [2]; at 50.0 µM 92.4% | [3]; [8] 99% | [3]; at 50.0 µM 87.5% | [4]; [8] 99% | [4]; at 50.0 µM 88.7% | [5]; [8] 100% | [5]; at 50.0 µM 90.8% | [6]; [8] 97% | [6]; at 50.0 µM 89%
inactive: [1]; [7] -11% | [2]; [7] -13% | [3]; [7] -16% | [4]; [7] 27% | [5]; [7] -27% | [6]; [7] -16%

COc1ccc(NC(=O)C(Cc2ccccc2)NC(C)=O)cc1 (stereo not given)
inactive: [1]; [7] 9% | [1]; [8] 7% | [1]; at 50.0 µM 48.6% | [2]; [7] 1% | [2]; [8] -9% | [2]; at 50.0 µM -5.75% | [3]; [7] -12% | [3]; [8] -14% | [3]; at 50.0 µM 3.15% | [4]; [7] -5% | [4]; [8] 1% | [4]; at 50.0 µM -55.5% | [5]; [7] -4% | [5]; [8] -2% | [5]; at 50.0 µM 9.7% | [6]; [7] -1% | [6]; [8] -25% | [6]; at 50.0 µM 6.2%
